Data published in the supplement of paper PMC11001985.

Tests used:
Experiment in all cases: lysine labeling ratio R10:1 (500 µM / 50 µM probe), SILAC-ABPP in living cells; higher = lower intrinsic lysine reactivity toward the probe, active = 2 or less
Conditions in all cases: HeLa; probe concentrations 500 vs 50 µM
[1] = molecular target: PODXL (lysine site: K418) (UniProt O00592)
Method in brief: (§1)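 Living SILAC light and heavy HeLa cells in PBS at room temperature were treated with an alkyne-tagged, disulfide-linked lysine probe at 50 µM or 500 µM, with forward and reverse label swaps. The mixed lysates were clicked to biotin-azide, digested with trypsin, captured on neutravidin, released with DTT, alkylated and run by LC-MS/MS on a TIMS-TOF Pro. R for each lysine is the filtered median high-probe/low-probe MS1 peptide ratio, taken again as the median over forward and reverse replicates. Any value above 20 is set to 20.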

[2] = molecular target: PODXL (lysine site: K422) (UniProt O00592)
Method in brief: as §1

[3] = molecular target: PODXL (lysine site: K444) (UniProt O00592)
Method in brief: as §1

[4] = molecular target: PSMD6 (lysine site: K130) (UniProt Q15008)
Method in brief: as §1

[5] = molecular target: PSMD6 (lysine site: K372) (UniProt Q15008)
Method in brief: as §1

[6] = molecular target: PTPRK (lysine site: K227) (UniProt Q15262)
Method in brief: as §1

[7] = molecular target: PTPRK (lysine site: K244) (UniProt Q15262)
Method in brief: as §1

[8] = molecular target: PTPRK (lysine site: K262) (UniProt Q15262)
Method in brief: as §1

[9] = molecular target: PTPRK (lysine site: K394) (UniProt Q15262)
Method in brief: as §1

[10] = molecular target: PTPRK (lysine site: K397) (UniProt Q15262)
Method in brief: as §1

[11] = molecular target: PTPRK (lysine site: K722) (UniProt Q15262)
Method in brief: as §1

[12] = molecular target: SACM1L (lysine site: K483) (UniProt Q9NTJ5)
Method in brief: as §1

[13] = molecular target: SLC25A3 (lysine site: K218) (UniProt Q00325)
Method in brief: as §1

[14] = molecular target: SLC25A3 (lysine site: K234) (UniProt Q00325)
Method in brief: as §1

[15] = molecular target: SLC25A3 (lysine site: K252) (UniProt Q00325)
Method in brief: as §1

[16] = molecular target: SLC25A3 (lysine site: K304) (UniProt Q00325)
Method in brief: as §1

[17] = molecular target: SLC25A3 (lysine site: K313) (UniProt Q00325)
Method in brief: as §1

[18] = molecular target: SNAP23 (lysine site: K64) (UniProt O00161)
Method in brief: as §1

[19] = molecular target: TMED10 (lysine site: K145) (UniProt P49755)
Method in brief: as §1

TPBG (lysine site: K328) = TPBG (lysine site: K328) (UniProt Q13641)
Method in brief: as §1

TPBG (lysine site: K76) = TPBG (lysine site: K76) (UniProt Q13641)
Method in brief: as §1

[20] = molecular target: TSPAN14 (lysine site: K132) (UniProt Q8NG11)
Method in brief: as §1

[21] = molecular target: UniProt P08729 (lysine site: K273)
Method in brief: as §1

[22] = molecular target: UniProt P08729 (lysine site: K296)
Method in brief: as §1

[23] = molecular target: UniProt P08729 (lysine site: K326)
Method in brief: as §1

[24] = molecular target: UniProt P08729 (lysine site: K331)
Method in brief: as §1

[25] = molecular target: UniProt P08729 (lysine site: K353)
Method in brief: as §1

[26] = molecular target: UniProt P08913 (lysine site: K190)
Method in brief: as §1

[27] = molecular target: UniProt P50895 (lysine site: K482)
Method in brief: as §1

[28] = molecular target: UniProt P50895 (lysine site: K531)
Method in brief: as §1

[29] = molecular target: UniProt Q6ZS17 (lysine site: K71)
Method in brief: as §1

WLS (lysine site: K161) = WLS (lysine site: K161) (UniProt Q5T9L3)
Method in brief: as §1

WLS (lysine site: K168) = WLS (lysine site: K168) (UniProt Q5T9L3)
Method in brief: as §1

YWHAB (lysine site: K70) = YWHAB (lysine site: K70) (UniProt P31946)
Method in brief: as §1

YWHAZ (lysine site: K85) = YWHAZ (lysine site: K85) (UniProt P63104)
Method in brief: as §1

Measured: lysine labeling ratio R10:1

TMED10 (lysine site: K145), sequence (P49755 whole entry): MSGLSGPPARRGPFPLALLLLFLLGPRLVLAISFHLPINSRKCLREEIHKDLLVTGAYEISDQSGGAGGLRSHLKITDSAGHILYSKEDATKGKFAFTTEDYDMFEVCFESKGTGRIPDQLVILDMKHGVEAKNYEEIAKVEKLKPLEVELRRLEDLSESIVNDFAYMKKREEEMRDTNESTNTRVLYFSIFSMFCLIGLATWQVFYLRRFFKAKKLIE
WLS (lysine site: K161), sequence (Q5T9L3 whole entry): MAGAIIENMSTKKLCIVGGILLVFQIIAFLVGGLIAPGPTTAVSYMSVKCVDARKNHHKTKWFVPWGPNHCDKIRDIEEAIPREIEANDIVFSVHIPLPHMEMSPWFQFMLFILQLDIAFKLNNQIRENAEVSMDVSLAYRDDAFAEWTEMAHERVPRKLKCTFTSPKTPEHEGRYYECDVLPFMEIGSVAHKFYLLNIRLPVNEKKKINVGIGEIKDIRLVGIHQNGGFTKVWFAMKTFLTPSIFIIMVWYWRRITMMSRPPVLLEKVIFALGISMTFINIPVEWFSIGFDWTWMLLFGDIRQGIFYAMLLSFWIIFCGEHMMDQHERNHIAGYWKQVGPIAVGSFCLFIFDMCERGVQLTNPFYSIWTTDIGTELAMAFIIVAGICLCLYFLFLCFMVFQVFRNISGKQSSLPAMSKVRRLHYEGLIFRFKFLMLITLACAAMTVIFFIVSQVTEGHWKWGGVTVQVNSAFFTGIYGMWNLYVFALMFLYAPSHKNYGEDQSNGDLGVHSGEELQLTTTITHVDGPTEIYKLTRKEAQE
WLS (lysine site: K168), sequence (Q5T9L3 whole entry): as above
TSPAN14 (lysine site: K132), sequence (Q8NG11 whole entry): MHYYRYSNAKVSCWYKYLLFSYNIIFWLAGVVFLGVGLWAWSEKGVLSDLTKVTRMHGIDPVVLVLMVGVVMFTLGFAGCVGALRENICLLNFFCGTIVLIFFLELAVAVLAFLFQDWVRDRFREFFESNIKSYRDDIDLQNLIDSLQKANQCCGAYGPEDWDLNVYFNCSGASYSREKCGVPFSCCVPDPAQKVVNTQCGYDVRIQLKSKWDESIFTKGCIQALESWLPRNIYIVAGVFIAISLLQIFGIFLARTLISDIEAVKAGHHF
UniProt Q6ZS17 (lysine site: K71), sequence (Q6ZS17 whole entry): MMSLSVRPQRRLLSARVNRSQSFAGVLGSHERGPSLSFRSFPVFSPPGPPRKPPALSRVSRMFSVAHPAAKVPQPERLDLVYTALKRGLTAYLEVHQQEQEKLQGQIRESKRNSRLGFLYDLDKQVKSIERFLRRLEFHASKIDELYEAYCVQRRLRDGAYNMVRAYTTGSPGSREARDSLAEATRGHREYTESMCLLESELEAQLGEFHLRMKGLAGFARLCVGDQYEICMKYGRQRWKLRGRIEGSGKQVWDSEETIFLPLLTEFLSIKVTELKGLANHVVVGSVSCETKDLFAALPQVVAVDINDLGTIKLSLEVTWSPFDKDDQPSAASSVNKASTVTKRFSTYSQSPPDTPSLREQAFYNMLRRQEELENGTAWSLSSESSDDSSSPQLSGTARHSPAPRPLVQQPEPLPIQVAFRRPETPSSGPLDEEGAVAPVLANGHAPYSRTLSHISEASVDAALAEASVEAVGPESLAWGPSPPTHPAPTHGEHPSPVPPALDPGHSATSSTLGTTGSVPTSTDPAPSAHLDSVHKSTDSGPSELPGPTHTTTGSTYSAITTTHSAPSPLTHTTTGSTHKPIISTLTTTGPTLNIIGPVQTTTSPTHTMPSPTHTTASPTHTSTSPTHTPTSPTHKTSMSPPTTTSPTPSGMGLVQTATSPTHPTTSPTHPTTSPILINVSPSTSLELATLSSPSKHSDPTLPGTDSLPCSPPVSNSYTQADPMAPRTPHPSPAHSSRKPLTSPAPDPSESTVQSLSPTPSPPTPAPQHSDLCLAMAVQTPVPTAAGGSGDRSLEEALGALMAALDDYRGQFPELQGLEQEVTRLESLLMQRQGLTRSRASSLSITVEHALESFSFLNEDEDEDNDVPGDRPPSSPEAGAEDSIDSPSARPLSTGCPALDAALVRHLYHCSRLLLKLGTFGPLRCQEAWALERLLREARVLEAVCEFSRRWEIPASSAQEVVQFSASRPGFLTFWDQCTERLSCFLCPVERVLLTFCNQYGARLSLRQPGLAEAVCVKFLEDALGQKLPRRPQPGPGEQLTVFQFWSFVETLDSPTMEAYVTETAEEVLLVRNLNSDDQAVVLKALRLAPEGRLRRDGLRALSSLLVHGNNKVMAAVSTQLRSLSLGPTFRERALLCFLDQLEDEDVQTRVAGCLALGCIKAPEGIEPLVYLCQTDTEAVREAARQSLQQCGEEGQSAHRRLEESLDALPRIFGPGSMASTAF
SACM1L (lysine site: K483), sequence (Q9NTJ5 whole entry): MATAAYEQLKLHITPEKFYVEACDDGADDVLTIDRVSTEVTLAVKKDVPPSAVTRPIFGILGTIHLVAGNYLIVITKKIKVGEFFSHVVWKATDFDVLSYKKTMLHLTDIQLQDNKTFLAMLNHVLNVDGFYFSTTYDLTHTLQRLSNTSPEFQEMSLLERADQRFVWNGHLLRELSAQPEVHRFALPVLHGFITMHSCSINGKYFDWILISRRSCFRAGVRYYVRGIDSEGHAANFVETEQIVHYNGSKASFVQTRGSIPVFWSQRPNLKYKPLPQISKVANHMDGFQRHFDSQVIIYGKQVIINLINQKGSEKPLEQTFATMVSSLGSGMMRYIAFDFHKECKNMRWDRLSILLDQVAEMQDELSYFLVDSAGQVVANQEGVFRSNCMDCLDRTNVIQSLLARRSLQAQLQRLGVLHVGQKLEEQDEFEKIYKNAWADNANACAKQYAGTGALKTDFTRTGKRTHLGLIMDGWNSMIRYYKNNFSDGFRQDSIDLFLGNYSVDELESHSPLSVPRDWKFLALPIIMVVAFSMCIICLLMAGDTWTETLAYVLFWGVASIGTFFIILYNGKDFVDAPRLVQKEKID
YWHAB (lysine site: K70), sequence (P31946 whole entry): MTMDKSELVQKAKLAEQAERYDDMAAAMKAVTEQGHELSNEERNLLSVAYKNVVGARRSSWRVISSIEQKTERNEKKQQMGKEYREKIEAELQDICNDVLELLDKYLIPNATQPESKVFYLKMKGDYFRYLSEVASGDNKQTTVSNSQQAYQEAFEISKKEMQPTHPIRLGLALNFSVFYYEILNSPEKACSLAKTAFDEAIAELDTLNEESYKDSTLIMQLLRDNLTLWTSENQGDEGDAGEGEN
SNAP23 (lysine site: K64), sequence (O00161 whole entry): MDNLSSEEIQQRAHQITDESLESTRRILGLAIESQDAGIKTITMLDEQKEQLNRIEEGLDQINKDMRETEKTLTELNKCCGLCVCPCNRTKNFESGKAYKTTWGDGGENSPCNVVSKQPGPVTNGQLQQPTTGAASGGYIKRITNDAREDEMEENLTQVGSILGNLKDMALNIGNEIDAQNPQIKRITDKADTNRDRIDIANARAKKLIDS
UniProt P08729 (lysine site: K273), sequence (P08729 whole entry): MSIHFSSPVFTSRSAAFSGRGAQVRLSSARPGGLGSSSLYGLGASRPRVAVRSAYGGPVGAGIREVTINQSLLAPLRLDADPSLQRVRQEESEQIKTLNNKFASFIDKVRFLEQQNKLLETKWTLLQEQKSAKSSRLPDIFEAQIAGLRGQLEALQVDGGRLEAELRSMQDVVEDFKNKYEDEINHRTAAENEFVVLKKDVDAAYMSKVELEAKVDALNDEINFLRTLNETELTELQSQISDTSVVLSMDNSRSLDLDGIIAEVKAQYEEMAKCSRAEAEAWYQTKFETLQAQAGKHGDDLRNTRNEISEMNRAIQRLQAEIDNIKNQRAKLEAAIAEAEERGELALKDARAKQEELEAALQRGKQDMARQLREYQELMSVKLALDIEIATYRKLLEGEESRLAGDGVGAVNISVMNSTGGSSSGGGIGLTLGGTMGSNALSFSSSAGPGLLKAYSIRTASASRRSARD
UniProt P08729 (lysine site: K296), sequence (P08729 whole entry): as above
UniProt P08729 (lysine site: K326), sequence (P08729 whole entry): as above
UniProt P08729 (lysine site: K331), sequence (P08729 whole entry): as above
UniProt P08729 (lysine site: K353), sequence (P08729 whole entry): as above
PSMD6 (lysine site: K130), sequence (Q15008 whole entry): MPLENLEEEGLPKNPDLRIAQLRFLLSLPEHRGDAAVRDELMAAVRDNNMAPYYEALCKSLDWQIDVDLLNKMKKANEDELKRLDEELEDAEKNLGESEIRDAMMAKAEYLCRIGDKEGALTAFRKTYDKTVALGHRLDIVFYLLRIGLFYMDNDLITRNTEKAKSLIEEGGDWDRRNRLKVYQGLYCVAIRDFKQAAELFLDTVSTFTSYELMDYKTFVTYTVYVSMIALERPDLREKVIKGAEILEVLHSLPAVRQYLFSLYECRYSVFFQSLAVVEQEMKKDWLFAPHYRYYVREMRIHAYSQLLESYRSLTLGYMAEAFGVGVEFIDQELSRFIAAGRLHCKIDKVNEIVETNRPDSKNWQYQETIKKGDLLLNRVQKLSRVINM
PSMD6 (lysine site: K372), sequence (Q15008 whole entry): as above
SLC25A3 (lysine site: K218), sequence (Q00325 whole entry): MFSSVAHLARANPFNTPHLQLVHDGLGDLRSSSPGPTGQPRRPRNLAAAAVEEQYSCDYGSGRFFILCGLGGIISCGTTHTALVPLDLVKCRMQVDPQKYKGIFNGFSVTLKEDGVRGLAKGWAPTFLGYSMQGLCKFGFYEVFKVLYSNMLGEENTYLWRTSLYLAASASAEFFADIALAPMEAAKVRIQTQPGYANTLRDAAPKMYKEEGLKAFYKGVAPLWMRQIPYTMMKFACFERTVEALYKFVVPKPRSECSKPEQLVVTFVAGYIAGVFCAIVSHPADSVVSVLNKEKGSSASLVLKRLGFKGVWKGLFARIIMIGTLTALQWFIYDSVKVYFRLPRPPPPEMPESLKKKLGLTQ
SLC25A3 (lysine site: K234), sequence (Q00325 whole entry): as above
SLC25A3 (lysine site: K252), sequence (Q00325 whole entry): as above
SLC25A3 (lysine site: K304), sequence (Q00325 whole entry): as above
SLC25A3 (lysine site: K313), sequence (Q00325 whole entry): as above

C#CCNC(=O)CCSSCCC(=O)NCCc1ccc(C=O)c(C=O)c1
active: [2] 0.841 | [4] 0.957 | [5] 0.563 | [7] 1.58 | [13] 0.82 | [14] 1.8 | [18] 1.47 | TPBG (lysine site: K328) 1.99 | [20] 0.603 | [27] 1.94
inactive: [1] 2.7 | [3] 2.06 | [6] 3.07 | [8] 4.25 | [9] 7.37 | [10] 3.52 | [11] 2.01 | [12] 4.06 | [15] 3.68 | [16] 4.79 | [17] 4.2 | [19] 4.28 | TPBG (lysine site: K76) 2.54 | [21] 3.39 | [22] 3.6 | [23] 5.31 | [24] 5.69 | [25] 9.28 | [26] 2.31 | [28] 2.47 | [29] 5.33 | WLS (lysine site: K161) 9.23 | WLS (lysine site: K168) 5.48 | YWHAB (lysine site: K70) 3.41 | YWHAZ (lysine site: K85) 3.38
